Assay results from PubChem BioAssay AID1159580 (chemical genetic matrix, 2015).
In all, about 5,500 compounds went through this assay and about 2,000 (36%) were called active. Roughly 18% stayed inconclusive and do not appear here. No stated cut-off is given here; in the data, active means normalized growth mostly below about 0.91 (no sharp cut-off); inconclusive means no clear call, values can overlap the other calls; inactive means mostly above about 0.92. The list shows a part of the results.

Assay: chemical genetic growth profiling, strain panel (AID 1159580);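 further: tested at 20 µM; growth read once vehicle control cultures reached saturation at 30 °C; 1 = growth at the plate median or of vehicle wells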
Conditions: S. cerevisiae deletion strains, growth OD

Measured: normalized growth

CC(=O)NC(C(=O)O)C(C)(C)SN=O (centres undefined)
inactive: locus YAL013W, strain DEP1, stronger effect = lower value 1.02 | locus YAL021C, strain ccr4, stronger effect = lower value 1.01 | locus YAL026C, strain drs2, stronger effect = lower value 0.992 | locus YAL030W, strain snc1, stronger effect = lower value 0.991 | locus YBL061C, strain skt5, stronger effect = lower value 0.984 | locus YBR009C, strain hhf1, stronger effect = lower value 1 | locus YBR021W, strain FUR4, stronger effect = lower value 0.977 | locus YBR023C, strain chs3, stronger effect = lower value 0.994 | locus YBR171W, strain sec66, stronger effect = lower value 0.993 | locus YBR229C, strain ROT2, stronger effect = lower value 1.01 | locus YBR231C, strain swc5, stronger effect = lower value 0.996 | locus YBR279W, strain paf1, stronger effect = lower value 0.986 | locus YCL011C, strain gbp2, stronger effect = lower value 0.996 | locus YCL016C, strain dcc1, stronger effect = lower value 0.985 | locus YCL029C, strain bik1, stronger effect = lower value 0.981 | locus YCL061C, strain MRC1, stronger effect = lower value 0.999 | locus YCL069W, strain vba3, stronger effect = lower value 0.991 | locus YCR088W, strain abp1, stronger effect = lower value 0.983 | locus YDL005C, strain med2, stronger effect = lower value 0.977 | locus YDL035C, strain GPR1, stronger effect = lower value 1 | locus YDL040C, strain nat1, stronger effect = lower value 0.996 | locus YDL074C, strain BRE1, stronger effect = lower value 1.06 | locus YDL101C, strain DUN1, stronger effect = lower value 1 | locus YDL134C, strain PPH21, stronger effect = lower value 1.01 | locus YDL185W, strain tfp1, stronger effect = lower value 0.98 | locus YDL192W, strain arf1, stronger effect = lower value 0.999 | locus YDR001C, strain nth1, stronger effect = lower value 0.984 | locus YDR069C, strain doa4, stronger effect = lower value 0.984 | locus YDR101C, strain arx1, stronger effect = lower value 1 | locus YDR137W, strain rgp1, stronger effect = lower value 1.04 | locus YDR150W, strain NUM1, stronger effect = lower value 0.978 | locus YDR159W, strain sac3, stronger effect = lower value 0.997 | locus YDR162C, strain NBP2, stronger effect = lower value 1.03 | locus YDR195W, strain ref2 0.949 | locus YDR297W, strain sur2, stronger effect = lower value 0.98 | locus YDR318W, strain mcm21, stronger effect = lower value 1 | locus YDR334W, strain swr1, stronger effect = lower value 0.976 | locus YDR335W, strain msn5, stronger effect = lower value 0.982 | locus YDR388W, stronger effect = lower value 1 | locus YDR392W, strain spt3, stronger effect = lower value 0.98 | locus YDR502C, strain sam2, stronger effect = lower value 1 | locus YEL003W, strain gim4, stronger effect = lower value 0.988 | locus YEL037C, strain rad23, stronger effect = lower value 0.984 | locus YEL061C, strain CIN8 (second series), stronger effect = lower value 0.989 | locus YEL061C, strain CIN8, stronger effect = lower value 1 | locus YER015W, strain faa2, stronger effect = lower value 0.996 | locus YER016W, strain bim1, stronger effect = lower value 0.991 | locus YER110C, stronger effect = lower value 0.984 | locus YER111C, strain swi4, stronger effect = lower value 0.981 | locus YER155C, strain BEM2 (second series), stronger effect = lower value 0.989 | locus YER155C, strain BEM2, stronger effect = lower value 1 | locus YER167W, strain BCK2, stronger effect = lower value 0.995 | locus YFR010W, strain ubp6, stronger effect = lower value 0.976 | locus YGL078C, strain dbp3, stronger effect = lower value 0.99 | locus YGL086W, strain mad1, stronger effect = lower value 0.988 | locus YGL167C, strain pmr1, stronger effect = lower value 0.99 | locus YGL173C, strain kem1, stronger effect = lower value 0.995 | locus YGL227W, strain vid30, stronger effect = lower value 0.992 | locus YGL240W, strain doc1, stronger effect = lower value 0.989 | locus YGL248W, strain PDE1, stronger effect = lower value 1.01 | locus YGL253W, strain hxk2, stronger effect = lower value 0.983 | locus YGR078C, strain PAC10, stronger effect = lower value 1.02 | locus YGR135W, strain pre9, stronger effect = lower value 1 | locus YGR229C, strain SMI1, stronger effect = lower value 1.05 | locus YGR252W, strain gcn5, stronger effect = lower value 1.01 | locus YHR013C, strain ard1, stronger effect = lower value 0.972 | locus YHR027C, strain rpn1, stronger effect = lower value 1.01 | locus YHR030C, strain SLT2, stronger effect = lower value 1 | locus YHR079C, strain IRE1 (second series), stronger effect = lower value 0.999 | locus YHR094C, strain hxt1, stronger effect = lower value 0.98 | locus YHR129C, strain ARP1, stronger effect = lower value 0.998 | locus YHR142W, strain chs7, stronger effect = lower value 0.978 | locus YHR200W, strain rpn10, stronger effect = lower value 0.992 | locus YIL066C, strain RNR3, stronger effect = lower value 1.01 | locus YIL073C, strain SPO22, stronger effect = lower value 0.913 | locus YIL125W, strain kgd1, stronger effect = lower value 0.99 | locus YIR030C, strain dcg1, stronger effect = lower value 1 | locus YJL092W, strain hpr5, stronger effect = lower value 0.983 | locus YJL095W, strain BCK1 (second series), stronger effect = lower value 0.989 | locus YJL095W, strain BCK1, stronger effect = lower value 1.07 | locus YJL115W, strain asf1, stronger effect = lower value 0.986 | locus YJL129C, strain trk1, stronger effect = lower value 0.995 | locus YJL134W, strain LCB3, stronger effect = lower value 1 | locus YJL154C, strain vps35, stronger effect = lower value 0.975 | locus YJL164C, strain tpk1, stronger effect = lower value 1 | locus YJL166W, strain qcr8, stronger effect = lower value 0.996 | locus YJL168C, strain set2, stronger effect = lower value 1.01 | locus YJL187C, strain SWE1 (second series), stronger effect = lower value 1 | locus YJL187C, strain SWE1, stronger effect = lower value 0.989
